GRK2 inh – human GRK2 inhibition via aptamer displacement | inhibition of aptamer binding, % at 10 µM | bead flow cytometry, FAM-aptamer displacement from GRK2 | P25098 | 0.59% of 330,000 active;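 active means inhibition of aptamer binding above 40%, roughly 3 SD of noise, on plates passing a quality check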;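 further: median bead fluorescence of bound FAM aptamer so fluorescent compounds give negative values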
HDAC3 inhib – blocks human histone deacetylase 3 | O15379 | recombinant HDAC3, fluorogenic peptide/trypsin coupled, fluorescence | inhibition, % at 8.3 µM | 0.15% of 320,000 active | AID 2718; in the data active means inhibition above about 26%, passing the limit was not always enough; inconclusive means no clear call, values can overlap the other calls
VLA-4 inh – inhibition in a human VLA-4 binding assay. P13612. VLA-4 expressing cells, ligand binding flow cytometry. inhibition, % (about 7 µM as worked out from the volumes in the protocol). 0.2% of 330,000 active
PKD1 inh – PKD1 (human) kinase inhibition. Q15139. PKD1 kinase fluorescence polarization assay. inhibition, % (concentration not given with the values). 0.056% of 200,000 active. AID 797
Pemphigus Ab inh – inhibitors of pemphigus antibody binding to human desmoglein-3. AID 588358. DSG3-coupled beads, scFv-anti-DSG3-GFP binding, flow cytometry; hits give low values. 0.48% of 310,000 active. binding (percent of control), % at 10 µM;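 active means binding more than 3 SD below its plate's average and above zero; inconclusive means below that plate limit but binding exactly zero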;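 further: hits lower antibody fragment binding to DSG3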
LANA-H2B inh – blocks KSHV LANA binding to histone H2A/H2B; Q9QR71; cell-free LANA-H2A/H2B peptide, fluorescence polarization; inhibition, % (test concentration not listed); 0.6% of 320,000 active; AID 2629; in the data active means inhibition mostly above about 10%, no sharp cut-off; inactive means mostly below about 6.7%
Starred values were filed as active, the others as inactive; ? = inconclusive; . = no result given; + = active, no number. Most compounds without a hit are left out; they make up all but 1.8% or so of the library. Unless noted, no stated cut-off is given here; in the data, active means inhibition above about 50%; inactive means the rest.

SMILES | GRK2 inh | HDAC3 inhib | VLA-4 inh | PKD1 inh | Pemphigus Ab inh | LANA-H2B inh
COc1ccccc1/C=C/C(=O)OCCN1CCOCC1 | 2 | -6 | 22 | -4 | 99 | -6
O=C1c2ccccc2C(=O)N1CCCSc1nc2ccccc2o1 | 2 | 4 | 8 | 1 | 101 | 15*
O=C(CSc1ccccc1)NCC(c1ccco1)N1CCCCC1 (centres undefined) | 0 | 6 | 5 | . | 106 | 28*
Cc1ccccc1Cn1c(=N)n(CC(O)c2ccco2)c2ccccc21 (centres undefined) | 0 | 4 | 6 | 4 | . | -2
Cc1ccc(C2(C)NC(=O)N(CC(=O)N(Cc3ccccc3)C(C)(C)C)C2=O)cc1 (centres undefined) | 13 | 1 | -6 | . | 96 | 17*
C=C(C)C(=O)Nc1ccc2c(c1)OCCOCCOCCO2 | 93* | -1 | -3 | . | 90 | 5
C[C@@H]1CCC(=O)N(C[C@@H](C)CSc2ccccc2)CC1 | 1 | -8 | -10 | . | 111 | 1
O=S(CC(O)c1ccccc1)c1ccccc1 (centres undefined) | . | . | . | . | 109 | .
CC(Oc1ccc2c3c(c(=O)oc2c1)CCCC3)C(=O)NCCN1CCOCC1 (centres undefined) | 0 | -15 | -1 | . | 120 | 11*
COC(=O)c1ccc(N(CC(=O)NC2CCCCC2)C(=O)CNC(=O)c2ccco2)cc1 | 0 | 0 | -9 | . | 109 | -2
O=S(=O)(c1ccc(Cl)c(C(F)(F)F)c1)N1CCN(c2ccccn2)CC1 | 0 | -3 | 0 | -4 | 104 | -2
Cc1ccc2c(c1)C(O)(CC(=O)c1ccc(C)s1)C(=O)N2 (centres undefined) | 2 | 3 | 2 | -3 | 101 | 90*
O=C(COC(=O)COc1ccccc1)NCc1ccco1 | 8 | 7 | 13 | . | 126 | 18*
C=CCOC(=O)/C(=C/c1cccc2ccccc12)NC(=O)c1ccccc1 | 1 | 5 | 9 | -1 | 109 | 9
N/C(=N\OC(=O)c1csnn1)c1ccc(C(F)(F)F)cc1 | 2 | ? | 5 | . | 105 | -3
CCOC(=O)Cn1c(=NC(=O)c2cccs2)sc2cc(C(=O)OC)ccc21 | 0 | -3 | 4 | 1 | 18* | 1
COc1ccc(N2CCN(Cc3nc4scc(-c5ccccc5)c4c(=O)[nH]3)CC2)cc1 | 0 | -2 | -5 | -7 | 49* | -6
O=C(CSCC(=O)Nc1ccccc1)N/N=C/c1c(O)ccc2ccccc12 | 0 | -2 | 18 | 2 | 98 | 5
CCC(C)n1cnc2c(c1=O)c1nc3ccccc3nc1n2-c1ccc2c(c1)OCCO2 (centres undefined) | 0 | -6 | 4 | 4 | 42* | 6
CS(=O)(=O)c1cccc(C(=O)Oc2ccccc2)c1 | 1 | 4 | 0 | 0 | 98 | 38*
CCCN(CCC)C(=O)CC(c1ccccc1)c1ccc(C)cc1O (centres undefined) | 1 | 0 | -4 | -3 | 108 | 9
COc1ccc(OC)c(C2CC(=O)N3CN(c4cccc(Cl)c4)CSC3=C2C#N)c1 (centres undefined) | 0 | 5 | -1 | 6 | 104 | 5
Cc1noc(C)c1COC(=O)c1cc(S(=O)(=O)N2CCOCC2)ccc1F | 4 | -6 | 7 | . | 562 | 31*
Cc1ccc(SCC(=O)Nc2ccc3c(c2)C(=O)N(C)C3=O)cc1 | 0 | 3 | 6 | . | 104 | -2
Cn1cc(CN2CCC(C(=O)N3CCCCC3)CC2)c(-c2ccccc2F)n1 | 0 | -7 | -4 | 3 | 32* | -15
SMILES | GRK2 inh | HDAC3 inhib | VLA-4 inh | PKD1 inh | Pemphigus Ab inh | LANA-H2B inh
CCOc1ccc(S(=O)(=O)N2CCC(C(=O)NC3CCCC3)CC2)cc1 | 8 | 15 | -3 | . | 103 | 8
NC1=C([N+](=O)[O-])C(c2ccc(F)cc2)C2=C(CCCC2=O)O1 (centres undefined) | 0 | -5 | -5 | -9 | 106 | 3
Cc1ccc(C)c(Cn2nnc3c(=O)[nH]c(C4CCCN(S(=O)(=O)Cc5ccccc5)C4)nc32)c1 (centres undefined) | 0 | 1 | 7 | . | 100 | 5
Cc1cc(C)nc(NN2C(=O)/C(=C/c3ccc(O)cc3)SC2=S)n1 | 84* | 1 | -6 | -8 | 99 | 1
CCN(CC)S(=O)(=O)c1ccc(N2CCOCC2)c(NC(=O)COc2ccc(OC)cc2)c1 | 1 | -3 | 12 | . | . | +
CCOC(=O)C1C(=O)C=C(C)C(C(=O)OCC)C1c1cccc([N+](=O)[O-])c1 (centres undefined) | 4 | 1 | -4 | . | 111 | 27*
O=C(NNS(=O)(=O)c1ccccc1)c1cccs1 | 0 | . | 0 | -12 | 76 | .
